Experimental data reported in the supplement of paper PMC11732987, “Enantioselective OTUD7B fragment discovery through chemoproteomics screening and high-throughput optimisation” (Communications Chemistry, 2025).

Legend:
Assay in all cases: log2 ratio of Biotin-Ahx-Ub-VS probe labelling (fragment/DMSO); higher = less target engagement (more negative = stronger competition), active = hit call of the paper (q ≤ 0.05, log2 ratio ≤ -1)
Conditions in all cases: compound concentration: 200 uM; treatment time: 3 h
USP42 = target: T1, USP42 (UniProt Q9H9J4)
T1 sequence (whole entry): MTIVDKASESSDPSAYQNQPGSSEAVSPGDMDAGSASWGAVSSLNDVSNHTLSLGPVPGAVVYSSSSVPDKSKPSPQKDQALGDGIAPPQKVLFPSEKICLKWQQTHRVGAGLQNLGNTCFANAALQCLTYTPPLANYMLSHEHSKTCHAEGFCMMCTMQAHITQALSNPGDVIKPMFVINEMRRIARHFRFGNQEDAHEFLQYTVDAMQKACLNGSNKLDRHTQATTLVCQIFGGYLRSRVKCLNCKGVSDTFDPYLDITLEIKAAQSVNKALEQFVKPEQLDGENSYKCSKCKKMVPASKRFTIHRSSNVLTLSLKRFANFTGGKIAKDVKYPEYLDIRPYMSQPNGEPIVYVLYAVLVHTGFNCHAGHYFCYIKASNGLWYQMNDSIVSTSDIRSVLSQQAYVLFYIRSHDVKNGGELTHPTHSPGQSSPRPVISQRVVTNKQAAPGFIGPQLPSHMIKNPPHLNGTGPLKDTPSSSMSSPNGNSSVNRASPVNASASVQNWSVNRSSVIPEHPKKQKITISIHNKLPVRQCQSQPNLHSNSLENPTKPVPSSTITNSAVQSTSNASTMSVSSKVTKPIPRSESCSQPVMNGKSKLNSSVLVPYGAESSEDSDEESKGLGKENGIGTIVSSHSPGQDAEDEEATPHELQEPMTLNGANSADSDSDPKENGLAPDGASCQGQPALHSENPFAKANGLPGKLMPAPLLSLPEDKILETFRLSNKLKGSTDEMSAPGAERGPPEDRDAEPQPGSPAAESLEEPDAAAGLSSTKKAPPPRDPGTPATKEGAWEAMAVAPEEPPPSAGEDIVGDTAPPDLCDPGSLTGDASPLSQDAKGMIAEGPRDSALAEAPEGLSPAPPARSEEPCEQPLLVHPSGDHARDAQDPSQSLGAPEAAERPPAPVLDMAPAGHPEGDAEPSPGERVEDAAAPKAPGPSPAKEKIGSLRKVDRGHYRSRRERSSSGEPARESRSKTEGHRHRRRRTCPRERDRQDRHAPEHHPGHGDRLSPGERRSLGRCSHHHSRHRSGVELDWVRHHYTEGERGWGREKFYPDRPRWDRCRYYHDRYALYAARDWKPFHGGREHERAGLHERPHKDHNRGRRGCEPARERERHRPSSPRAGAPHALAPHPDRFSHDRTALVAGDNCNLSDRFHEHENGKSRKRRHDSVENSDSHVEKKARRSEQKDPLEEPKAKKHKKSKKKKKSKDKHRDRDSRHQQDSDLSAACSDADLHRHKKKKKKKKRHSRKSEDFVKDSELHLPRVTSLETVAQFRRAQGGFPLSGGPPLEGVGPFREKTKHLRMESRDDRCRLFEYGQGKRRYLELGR
In short: (§1)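 HEK293T lysate, 495 µg per sample in Tris/CHAPS/IGEPAL buffer with protease inhibitors, was treated in triplicate with fragment at 200 µM or vehicle for 3 h and then with Biotin-Ahx-Ub-VS at 0.5 µM final for 1 h. Labelled DUBs were NeutrAvidin-enriched, digested with LysC and trypsin, and run by diaPASEF LC-MS/MS. Spectronaut label-free quantities were global-median-normalised, and values are average log2 fragment/vehicle ratios by unpaired t-test on proteins with ≥2 unique peptides.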

USP46 = USP46 (UniProt P62068)
In short: as §1

USP47 = target: T2, USP47 (UniProt Q96K76)
T2 sequence (whole entry): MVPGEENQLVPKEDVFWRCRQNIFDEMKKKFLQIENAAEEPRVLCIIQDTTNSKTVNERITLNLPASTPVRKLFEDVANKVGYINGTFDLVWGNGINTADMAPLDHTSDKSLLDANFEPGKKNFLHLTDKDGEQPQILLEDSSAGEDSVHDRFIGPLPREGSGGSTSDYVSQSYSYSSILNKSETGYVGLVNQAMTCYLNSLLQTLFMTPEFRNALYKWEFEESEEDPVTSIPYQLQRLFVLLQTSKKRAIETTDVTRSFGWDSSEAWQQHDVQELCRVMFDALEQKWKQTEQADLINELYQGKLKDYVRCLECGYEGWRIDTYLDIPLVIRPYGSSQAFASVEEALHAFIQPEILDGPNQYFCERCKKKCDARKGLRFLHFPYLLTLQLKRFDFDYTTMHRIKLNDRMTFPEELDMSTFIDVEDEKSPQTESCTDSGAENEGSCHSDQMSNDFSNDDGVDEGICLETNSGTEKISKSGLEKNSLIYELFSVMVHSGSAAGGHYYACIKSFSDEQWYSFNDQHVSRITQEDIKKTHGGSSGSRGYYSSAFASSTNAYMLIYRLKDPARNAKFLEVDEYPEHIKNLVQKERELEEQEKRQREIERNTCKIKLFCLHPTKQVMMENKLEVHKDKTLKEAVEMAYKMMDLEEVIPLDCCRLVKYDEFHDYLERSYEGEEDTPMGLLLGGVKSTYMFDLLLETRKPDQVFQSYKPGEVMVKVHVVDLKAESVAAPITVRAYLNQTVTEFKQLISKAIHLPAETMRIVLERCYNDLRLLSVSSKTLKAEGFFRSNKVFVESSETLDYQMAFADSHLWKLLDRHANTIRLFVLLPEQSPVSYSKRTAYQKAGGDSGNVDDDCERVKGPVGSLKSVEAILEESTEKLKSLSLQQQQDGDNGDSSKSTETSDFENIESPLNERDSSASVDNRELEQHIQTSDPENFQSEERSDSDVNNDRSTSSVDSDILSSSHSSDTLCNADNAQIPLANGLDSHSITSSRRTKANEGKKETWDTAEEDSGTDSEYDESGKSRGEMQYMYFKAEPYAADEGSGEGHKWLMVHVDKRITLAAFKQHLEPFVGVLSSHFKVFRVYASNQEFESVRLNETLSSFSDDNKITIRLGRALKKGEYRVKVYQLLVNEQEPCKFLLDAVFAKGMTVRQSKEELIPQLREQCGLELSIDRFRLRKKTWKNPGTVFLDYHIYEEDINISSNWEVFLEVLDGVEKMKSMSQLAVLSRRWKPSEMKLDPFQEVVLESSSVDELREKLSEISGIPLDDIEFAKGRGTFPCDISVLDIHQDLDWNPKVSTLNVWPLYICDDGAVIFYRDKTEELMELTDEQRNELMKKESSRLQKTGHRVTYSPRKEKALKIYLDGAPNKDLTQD
In short: as §1

USP48 = target: T3, USP48 (UniProt Q86UV5)
T3 sequence (whole entry): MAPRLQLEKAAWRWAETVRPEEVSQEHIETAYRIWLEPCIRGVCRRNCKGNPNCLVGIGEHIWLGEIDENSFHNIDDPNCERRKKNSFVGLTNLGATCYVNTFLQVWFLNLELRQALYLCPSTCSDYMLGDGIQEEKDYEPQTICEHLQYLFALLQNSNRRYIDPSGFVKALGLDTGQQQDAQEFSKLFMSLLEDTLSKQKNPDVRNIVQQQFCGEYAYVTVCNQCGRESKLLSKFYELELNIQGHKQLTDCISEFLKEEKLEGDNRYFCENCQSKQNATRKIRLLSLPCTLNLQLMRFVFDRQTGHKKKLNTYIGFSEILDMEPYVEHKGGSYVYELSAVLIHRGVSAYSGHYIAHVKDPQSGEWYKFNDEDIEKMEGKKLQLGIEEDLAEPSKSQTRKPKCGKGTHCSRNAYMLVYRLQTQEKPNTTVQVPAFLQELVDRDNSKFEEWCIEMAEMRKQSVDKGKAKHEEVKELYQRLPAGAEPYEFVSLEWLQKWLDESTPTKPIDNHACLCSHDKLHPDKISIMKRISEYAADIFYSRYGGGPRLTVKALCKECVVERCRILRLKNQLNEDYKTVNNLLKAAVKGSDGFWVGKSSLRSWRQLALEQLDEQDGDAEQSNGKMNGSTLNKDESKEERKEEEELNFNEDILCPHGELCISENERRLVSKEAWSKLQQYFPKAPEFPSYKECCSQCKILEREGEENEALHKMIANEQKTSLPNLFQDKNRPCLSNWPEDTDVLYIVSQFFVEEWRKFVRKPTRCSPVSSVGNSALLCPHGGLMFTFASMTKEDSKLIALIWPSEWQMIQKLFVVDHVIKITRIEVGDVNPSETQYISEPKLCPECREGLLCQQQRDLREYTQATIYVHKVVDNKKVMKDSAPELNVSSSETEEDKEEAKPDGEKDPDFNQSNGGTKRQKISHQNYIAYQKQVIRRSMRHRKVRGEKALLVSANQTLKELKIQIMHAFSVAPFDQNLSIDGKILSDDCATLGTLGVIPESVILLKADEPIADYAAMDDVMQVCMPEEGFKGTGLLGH
In short: as §1

USP5 = target: T4, USP5 (UniProt P45974)
T4 sequence (whole entry): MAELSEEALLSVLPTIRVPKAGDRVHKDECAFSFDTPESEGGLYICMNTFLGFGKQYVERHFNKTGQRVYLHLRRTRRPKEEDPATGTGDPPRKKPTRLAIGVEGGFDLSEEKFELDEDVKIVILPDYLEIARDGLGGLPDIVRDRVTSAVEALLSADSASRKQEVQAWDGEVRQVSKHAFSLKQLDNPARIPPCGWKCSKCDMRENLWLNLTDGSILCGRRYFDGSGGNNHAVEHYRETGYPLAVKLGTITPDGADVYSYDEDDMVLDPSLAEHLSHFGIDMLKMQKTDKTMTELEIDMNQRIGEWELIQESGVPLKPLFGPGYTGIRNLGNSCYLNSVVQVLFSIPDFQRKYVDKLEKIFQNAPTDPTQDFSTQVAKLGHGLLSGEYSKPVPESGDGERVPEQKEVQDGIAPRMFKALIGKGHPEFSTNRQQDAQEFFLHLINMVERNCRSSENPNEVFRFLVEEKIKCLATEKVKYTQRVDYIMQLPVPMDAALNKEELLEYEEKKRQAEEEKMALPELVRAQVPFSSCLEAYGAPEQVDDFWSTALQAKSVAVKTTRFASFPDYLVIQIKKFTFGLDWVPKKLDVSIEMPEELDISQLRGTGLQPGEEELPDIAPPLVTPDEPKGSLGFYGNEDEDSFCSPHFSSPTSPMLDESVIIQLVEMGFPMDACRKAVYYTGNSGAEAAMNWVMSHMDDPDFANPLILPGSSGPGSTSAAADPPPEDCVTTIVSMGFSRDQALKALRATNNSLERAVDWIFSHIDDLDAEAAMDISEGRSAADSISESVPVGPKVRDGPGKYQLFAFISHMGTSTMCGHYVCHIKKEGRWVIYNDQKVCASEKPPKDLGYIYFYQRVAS
In short: as §1

USP54 = USP54 (UniProt Q70EL1)
In short: as §1

USP7 = USP7 (UniProt Q93009)
In short: as §1

USP8 = target: T5, USP8 (UniProt P40818)
T5 sequence (whole entry): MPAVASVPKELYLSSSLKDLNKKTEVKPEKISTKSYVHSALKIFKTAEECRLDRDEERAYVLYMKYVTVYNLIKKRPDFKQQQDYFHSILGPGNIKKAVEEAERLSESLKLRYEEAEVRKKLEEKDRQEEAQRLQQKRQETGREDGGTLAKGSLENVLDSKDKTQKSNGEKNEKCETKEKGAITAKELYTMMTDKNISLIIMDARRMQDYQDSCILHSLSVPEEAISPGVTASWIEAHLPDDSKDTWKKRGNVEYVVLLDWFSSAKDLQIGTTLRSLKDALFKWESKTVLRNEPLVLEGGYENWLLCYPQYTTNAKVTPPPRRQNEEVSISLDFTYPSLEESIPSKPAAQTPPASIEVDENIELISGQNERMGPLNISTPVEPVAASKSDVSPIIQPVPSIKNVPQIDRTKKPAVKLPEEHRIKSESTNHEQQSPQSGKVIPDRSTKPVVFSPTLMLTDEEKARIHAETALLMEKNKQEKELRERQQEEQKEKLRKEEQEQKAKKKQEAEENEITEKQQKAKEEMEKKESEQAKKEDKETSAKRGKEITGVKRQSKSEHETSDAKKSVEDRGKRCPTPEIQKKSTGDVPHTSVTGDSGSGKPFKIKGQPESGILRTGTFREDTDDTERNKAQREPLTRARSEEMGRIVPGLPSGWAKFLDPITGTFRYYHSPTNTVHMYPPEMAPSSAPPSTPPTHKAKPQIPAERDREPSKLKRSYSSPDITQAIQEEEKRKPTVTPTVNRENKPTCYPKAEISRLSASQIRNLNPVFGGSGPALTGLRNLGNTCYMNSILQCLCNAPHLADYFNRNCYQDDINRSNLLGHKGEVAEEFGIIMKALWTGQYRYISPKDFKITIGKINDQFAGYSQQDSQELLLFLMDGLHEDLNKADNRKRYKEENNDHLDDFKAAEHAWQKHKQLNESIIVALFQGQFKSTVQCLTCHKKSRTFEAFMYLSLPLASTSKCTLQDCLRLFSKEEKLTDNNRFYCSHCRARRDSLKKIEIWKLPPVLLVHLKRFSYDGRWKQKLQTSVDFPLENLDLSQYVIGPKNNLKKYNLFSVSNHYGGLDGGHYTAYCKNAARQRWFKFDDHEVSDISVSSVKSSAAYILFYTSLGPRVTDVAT
In short: as §1

Measured: log2 ratio of Biotin-Ahx-Ub-VS probe labelling

Chain of USP7 (Q93009 whole entry, looked up): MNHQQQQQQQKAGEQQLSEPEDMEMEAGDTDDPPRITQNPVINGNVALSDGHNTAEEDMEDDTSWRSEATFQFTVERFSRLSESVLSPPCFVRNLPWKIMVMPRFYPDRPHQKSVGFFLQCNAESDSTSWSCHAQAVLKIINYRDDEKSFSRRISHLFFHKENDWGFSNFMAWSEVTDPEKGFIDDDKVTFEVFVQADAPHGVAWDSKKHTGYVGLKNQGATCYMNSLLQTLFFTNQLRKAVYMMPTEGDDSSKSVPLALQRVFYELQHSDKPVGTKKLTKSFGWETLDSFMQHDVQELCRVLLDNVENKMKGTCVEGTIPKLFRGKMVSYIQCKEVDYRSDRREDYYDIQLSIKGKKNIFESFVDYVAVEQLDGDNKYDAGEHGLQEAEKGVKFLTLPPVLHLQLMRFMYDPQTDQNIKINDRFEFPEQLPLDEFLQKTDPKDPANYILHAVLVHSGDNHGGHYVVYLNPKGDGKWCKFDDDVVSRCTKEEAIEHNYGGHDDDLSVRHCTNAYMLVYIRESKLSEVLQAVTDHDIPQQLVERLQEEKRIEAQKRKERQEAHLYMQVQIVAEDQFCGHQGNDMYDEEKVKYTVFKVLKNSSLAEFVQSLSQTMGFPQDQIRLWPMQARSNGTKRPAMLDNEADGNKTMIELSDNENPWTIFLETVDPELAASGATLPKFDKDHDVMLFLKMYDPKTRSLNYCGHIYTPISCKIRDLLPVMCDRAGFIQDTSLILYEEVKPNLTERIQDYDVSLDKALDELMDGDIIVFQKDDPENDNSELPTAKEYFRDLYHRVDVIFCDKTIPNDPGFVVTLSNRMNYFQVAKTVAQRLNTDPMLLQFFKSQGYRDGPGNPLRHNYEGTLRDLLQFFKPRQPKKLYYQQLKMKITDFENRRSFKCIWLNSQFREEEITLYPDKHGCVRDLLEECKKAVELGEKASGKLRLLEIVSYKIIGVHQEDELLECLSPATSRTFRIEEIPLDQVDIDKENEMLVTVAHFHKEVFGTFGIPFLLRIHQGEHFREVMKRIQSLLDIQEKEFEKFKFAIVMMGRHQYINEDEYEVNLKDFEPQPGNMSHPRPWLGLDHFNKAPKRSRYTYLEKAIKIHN
Chain of USP54 (Q70EL1 whole entry): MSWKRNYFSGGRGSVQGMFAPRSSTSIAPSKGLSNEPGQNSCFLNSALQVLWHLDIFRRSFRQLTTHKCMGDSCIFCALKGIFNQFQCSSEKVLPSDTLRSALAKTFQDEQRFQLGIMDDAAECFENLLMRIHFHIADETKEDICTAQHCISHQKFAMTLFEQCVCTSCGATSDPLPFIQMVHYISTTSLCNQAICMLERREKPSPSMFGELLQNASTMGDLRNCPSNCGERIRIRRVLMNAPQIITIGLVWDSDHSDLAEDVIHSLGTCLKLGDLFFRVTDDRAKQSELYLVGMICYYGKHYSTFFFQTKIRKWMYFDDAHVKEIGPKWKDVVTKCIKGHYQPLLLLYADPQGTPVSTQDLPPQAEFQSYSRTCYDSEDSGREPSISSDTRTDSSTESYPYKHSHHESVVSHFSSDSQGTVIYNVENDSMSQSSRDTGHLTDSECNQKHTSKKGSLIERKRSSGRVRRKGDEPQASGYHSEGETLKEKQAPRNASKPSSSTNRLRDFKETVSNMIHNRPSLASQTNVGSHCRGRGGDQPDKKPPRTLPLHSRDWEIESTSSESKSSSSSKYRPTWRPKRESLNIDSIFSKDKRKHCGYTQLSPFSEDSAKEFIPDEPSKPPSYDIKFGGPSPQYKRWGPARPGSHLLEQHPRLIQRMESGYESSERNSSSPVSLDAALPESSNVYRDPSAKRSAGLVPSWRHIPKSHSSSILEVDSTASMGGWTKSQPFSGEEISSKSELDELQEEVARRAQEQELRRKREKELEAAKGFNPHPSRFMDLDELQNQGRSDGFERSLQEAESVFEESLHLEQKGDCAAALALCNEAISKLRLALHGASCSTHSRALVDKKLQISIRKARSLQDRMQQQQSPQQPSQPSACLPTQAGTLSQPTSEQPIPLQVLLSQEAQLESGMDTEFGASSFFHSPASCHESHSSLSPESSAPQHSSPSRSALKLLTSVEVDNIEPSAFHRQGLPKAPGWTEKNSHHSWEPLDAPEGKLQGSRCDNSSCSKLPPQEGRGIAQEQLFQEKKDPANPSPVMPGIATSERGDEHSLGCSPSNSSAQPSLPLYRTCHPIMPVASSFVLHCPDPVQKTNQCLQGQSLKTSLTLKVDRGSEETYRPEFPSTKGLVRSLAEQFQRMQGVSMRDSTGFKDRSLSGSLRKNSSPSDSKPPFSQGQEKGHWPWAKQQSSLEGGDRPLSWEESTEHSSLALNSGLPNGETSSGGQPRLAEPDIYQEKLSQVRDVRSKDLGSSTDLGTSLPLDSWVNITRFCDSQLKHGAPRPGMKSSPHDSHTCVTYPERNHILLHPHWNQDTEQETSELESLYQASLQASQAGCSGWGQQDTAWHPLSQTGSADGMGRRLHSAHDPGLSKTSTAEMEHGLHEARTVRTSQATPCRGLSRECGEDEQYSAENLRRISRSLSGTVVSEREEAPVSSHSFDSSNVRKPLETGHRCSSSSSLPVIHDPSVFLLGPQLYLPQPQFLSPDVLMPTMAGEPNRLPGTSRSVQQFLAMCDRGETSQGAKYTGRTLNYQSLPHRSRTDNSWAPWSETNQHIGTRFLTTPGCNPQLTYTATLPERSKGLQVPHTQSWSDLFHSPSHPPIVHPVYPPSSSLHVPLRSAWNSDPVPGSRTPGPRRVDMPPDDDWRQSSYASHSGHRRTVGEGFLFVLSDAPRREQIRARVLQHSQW
Chain of USP46 (P62068 whole entry): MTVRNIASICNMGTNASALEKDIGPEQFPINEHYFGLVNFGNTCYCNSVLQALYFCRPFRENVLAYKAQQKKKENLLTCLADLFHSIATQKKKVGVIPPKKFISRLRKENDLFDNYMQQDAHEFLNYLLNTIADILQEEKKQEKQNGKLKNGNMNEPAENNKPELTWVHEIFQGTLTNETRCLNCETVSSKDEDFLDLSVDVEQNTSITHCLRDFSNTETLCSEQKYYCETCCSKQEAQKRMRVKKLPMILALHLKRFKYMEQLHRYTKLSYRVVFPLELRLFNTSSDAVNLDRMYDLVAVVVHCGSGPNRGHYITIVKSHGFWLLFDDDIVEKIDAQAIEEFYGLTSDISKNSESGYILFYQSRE

Cc1nc(CN2CCCN(C(=O)CCl)CC2)no1.Cl
inactive: USP42 0.102 | USP46 0.0734 | USP47 -0.095 | USP48 0.261 | USP5 -0.016 | USP54 -0.482 | USP7 -0.0348 | USP8 0.237
